SIRT5 inh = inhibitors of human sirtuin-5 desuccinylase | Q9NXA8 | Purified SirT5, succinyl-peptide AMC, trypsin-coupled fluorescence | inhibition, % at 15 µM | 330,000 compounds, 1.1% hits | AID 652115; in the data active means inhibition above about 15%; inconclusive means no clear call, values can overlap the other calls
Target sequence (Q9NXA8 whole entry, looked up): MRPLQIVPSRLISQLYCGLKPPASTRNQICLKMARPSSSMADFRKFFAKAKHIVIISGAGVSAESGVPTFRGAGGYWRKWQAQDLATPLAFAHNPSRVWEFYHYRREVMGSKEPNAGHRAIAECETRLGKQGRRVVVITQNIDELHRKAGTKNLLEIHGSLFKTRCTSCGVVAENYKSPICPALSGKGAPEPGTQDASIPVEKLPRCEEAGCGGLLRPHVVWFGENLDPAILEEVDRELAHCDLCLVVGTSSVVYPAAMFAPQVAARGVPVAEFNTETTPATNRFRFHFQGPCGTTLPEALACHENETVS
Rtt109 HAT inh = blocks Candida albicans Rtt109/Vps75 acetyltransferase activity; Q5AAJ8; 330,000 compounds, 0.16% hits; purified Rtt109/Vps75, ThioGlo CoA-SH fluorescence, 4 h; AID 540336; inhibition, % at 34.9 µM;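 active means inhibition of at least 50% in every replicate; inconclusive means best replicate reaches 50% inhibition but some replicates fall short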
ERp5 block = inhibitors of human ERp5. Q15084. ERp5 insulin aggregation, absorbance 650 nm, 90 min. inhibition, % at 9.99 µM. 350,000 compounds, 0.05% hits;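 active means mean replicate inhibition above about 25%, with every replicate also reaching it, limit read from the data, passing the limit was not always enough; inconclusive means only one of those two criteria met; inactive means neither criterion met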
PDI turbidity = PDI (human) enzyme inhibition. inhibition, % at 10 µM. P07237. 350,000 compounds, 0.052% hits. PDI insulin aggregation turbidity, A650, 90 min. AID 588391;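 active means mean inhibition across replicates of 30% or more, whatever share of single replicates reach that level; inconclusive means mean inhibition below 30% while every single replicate reaches 30%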
DENV2 CPE = inhibitors of DENV2 cytopathic effect | DENV2-infected cells, cytopathic effect rescue, plate reader | AID 651640 | 350,000 compounds, 1.7% hits | CPE inhibition, % at 9.99 µM; in the data active means CPE inhibition above about 20%, passing the limit was not always enough; inconclusive means no clear call, values can overlap the other calls; tested in BHK-21 cells;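 further: 0% = median of neutral control wells and 100% = median of positive control wells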
The depositor's hits bear a star; ? = inconclusive; / = not tested or not shown; ! = a repeat was not active. Rows were chosen to be rich in hits. Some 2.3% of all compounds tested hit in one or more screens of this group.

SMILES	SIRT5 inh	Rtt109 HAT inh	ERp5 block	PDI turbidity	DENV2 CPE
O=C1[C@@H](Oc2ccccc2)[C@@H](c2ccccc2)N1c1cccnc1	-7	-9	5	11	-3
C[C@@H]1CCCCO[C@@H](CN(C)C(=O)C2CCCCC2)[C@H](C)CN([C@H](C)CO)C(=O)c2cc(NC(=O)Nc3cccc4ccccc34)ccc2O1	5	/	-4	/	23*
CCCC#Cc1ccc2c(c1)O[C@@H](CN(C)C(=O)c1cnccn1)[C@@H](C)CN([C@@H](C)CO)S2(=O)=O	28*	/	-6	/	10
O=C(C[C@@H]1CC[C@H](NS(=O)(=O)c2ccccc2)[C@H](CO)O1)NCCN1CCCCC1	-5	/	7	/	-2
CO[C@@H]1CN(C)C(=O)c2ccc(NC(=O)C3CCCCC3)cc2OC[C@@H](C)N(Cc2nccs2)C[C@H]1C	3	/	2	/	-1
Cc1noc(C)c1NC(=O)Nc1ccc2c(c1)C(=O)N([C@H](C)CO)C[C@H](C)[C@@H](CN(C)C(=O)Nc1ccccc1)OCCCC[C@H](C)O2	-2	/	-2	/	10
O=C(c1cccc(Cl)c1)N1CCCC(C(=O)N2CCCCCC2)C1 (configuration not stated)	/	7	/	4	/
O=C(NCCCN1CCOCC1)[C@H]1[C@H](CO)[C@H]2Cn3c(cccc3=O)[C@@H]1N2C(=O)C1CCCC1	2	/	5	/	14
N#Cc1c(N)[nH]c(C(=O)c2ccccc2)c1-c1ccc(Br)cc1	1	/	-8	/	57*
C[C@H](CO)N1C[C@H](C)[C@@H](CN(C)Cc2ccccc2)Oc2c(NC(=O)C3CCCCC3)cccc2C1=O	18*!	15	-1	-2	-11
O=C(CN1CCOCC1)NCC[C@@H]1CC[C@H](NC(=O)Nc2ccc(F)cc2)[C@H](CO)O1	26*	/	2	/	-2
COC(=O)[C@H]1[C@H](CO)[C@H]2Cn3c(ccc(-c4ccccc4F)c3=O)[C@H]2N1Cc1ccncc1	0	/	-3	/	-2
O=C(c1ccccc1Cc1ccccc1)N1CCN(S(=O)(=O)c2ccccc2)CC1	-2	-2	2	-1	68*
COCC(=O)N1[C@@H](CO)[C@@H](c2ccccc2)C12CN(C(=O)Cc1ccccn1)C2	-1	/	2	/	-6
CCCC(=O)N1CC2(C1)CN(C(=O)C1CCC1)[C@@H](CO)c1[nH]c3cc(OC)ccc3c12	-2	/	-2	/	13
O=C(NC1Cc2ccccc2C1)[C@@H]1[C@@H](CO)[C@@H]2Cn3c(cccc3=O)[C@H]1N2C(=O)CC1CC1	1	/	4	/	3
CCCC#Cc1cnc2c(c1)C(=O)N([C@@H](C)CO)C[C@H](C)[C@@H](CN(C)C(=O)c1cccc(F)c1)O2	14	/	-8	/	2
CCCC(=O)Nc1ccc2c(c1)C(=O)N(C)C[C@@H](OC)[C@H](C)CN(C(=O)c1ccccc1F)[C@H](C)CO2	-2	/	-1	/	18
COc1ccc(S(=O)(=O)Nc2ccc3c(c2)C(=O)N([C@H](C)CO)C[C@@H](C)[C@H](CN(C)Cc2ccncc2)OCCCC[C@H](C)O3)cc1	2	/	-5	/	-11
Cc1ccc(CN2CC(=O)N3[C@H](C2)[C@H](c2ccc(-c4ccccc4F)cc2)[C@@H]3CO)cc1	-4	/	6	/	-5
Brc1ccc(-c2nnc(-c3cccnc3)o2)cc1	-1	-5	-1	1	82*
O=C(C[C@@H]1C[C@H]2c3cc(NS(=O)(=O)c4ccc(F)cc4)ccc3O[C@H]2[C@H](CO)O1)NCc1ccc(-c2ccccc2)cc1	20*	/	0	/	-2
CO[C@@H]1CN(C)C(=O)c2cc(NC(=O)C3CCOCC3)ccc2OC[C@@H](C)N(C)C[C@@H]1C	-2	/	3	/	36*
O=S(=O)(N[C@H]1CC[C@@H](CCn2cc(-c3cccnc3)nn2)O[C@H]1CO)c1ccccc1	11	/	-5	/	28*
O=C(Nc1nnc(SCCC2OCCO2)s1)C1CC(=O)N(c2ccccc2)C1 (configuration not stated)	-2	5	-2	-3	6
C[C@H]1CN([C@@H](C)CO)C(=O)c2cc(-c3ccc(C#N)cc3)cnc2O[C@H]1CN(C)CC1CCOCC1	-9	/	4	/	-7
C[C@@H]1CN([C@H](C)CO)C(=O)c2cc(NC(=O)Cn3cnnn3)ccc2O[C@H]1CN(C)S(=O)(=O)c1cccs1	1	/	-10	/	?
O=C(O)C[C@H]1C[C@@H]2c3cc(NC(=O)Nc4ccc(F)cc4)ccc3O[C@@H]2[C@@H](CO)O1	-5	/	-7	/	0
CC(C)C(C(=O)Nc1ccccc1F)N1C(=O)c2ccccc2C1=O (configuration not stated)	0	8	-3	12	0
Cc1sc2c3ccsc3ccc2[n+]1C	-1	115*	3	11	7
